# Assay outcomes: PubChem BioAssay, National Center for Advancing Translational Sciences (NCATS)
# The full list was thinned out, with hits kept by preference.
# Hsp90 Hop PPI: changes Hsp90-Hop TPR2A binding signal, up or down | actives 0.44% (n = 71,000) | AlphaScreen TPR2A-His6 binding biotin-Hsp90 C-terminal peptide | Potency, µM (series often up to 57 µM), without a hit: at the highest dose activity change, negative = inhibition | AID 595; active means well fitted curve in either direction with a large enough effect; inconclusive means small, poorly fitted or top-dose-only effect, or another doubt; further: potency means the concentration at half of the fitted maximal effect; on the % scale 0 is the no-effect control and ±100 the full control effect
# HBB splice mod: alters splicing of the hemoglobin beta chain; AID 925; HBB splicing reporter cell assay, activation; EGFP reporter with mutant IVS2-654 intron; response scale: normalised to 500 nM splice-correcting PNA; Potency, µM (top dose mostly 46.1 µM), for the others: at the top dose activation, most hits filed as activators; actives 0.06% (n = 65,000); further: potency means the concentration at half of the fitted maximal effect; 0% is about no effect
#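 HeLa cells stably expressing EGFP interrupted by mutant beta-globin intron 2 (IVS2-654), 500/well in 2% FCS. Treated with compound for 2 days at 37C. Splicing correction scored as total well GFP intensity (488 nm excitation, 500-520 nm emission); 500 nM antisense PNA served as control.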
# UbGFP stabilizer: proteasome inhibitors stabilizing ubiquitin-GFP reporter. Potency, µM (series often up to 45.9 µM), without a hit: at the top dose activation (GFP accumulation), most hits filed as activators. Ubiquitin-GFP reporter cells, proteasome inhibition, GFP fluorescence; response scale: untreated = 0%, 10 µM MG-132 = 100%. 67,000 tested, under 10 active; active means well fitted activation curve with a large enough effect, not every such curve was filed as active; inconclusive means small, poorly fitted or top-dose-only effect, or another doubt; inactive means no such curve, though single readings can be large or run the other way; further: potency means the concentration at half of the fitted maximal effect
#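 U2OS cells stably expressing ubiquitin(G76V)-GFP, seeded overnight in 0.5% FBS medium, were exposed to compounds (qHTS, 46 uM to 2.9 nM) for 4 hr at 37 °C. GFP-positive cells were counted by laser cytometry (488 ex/515 em), normalized between basal and 10 uM MG-132.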
# IkB signaling: suppresses IkB signaling in ABC-DLBCL reporter cells | ABC-DLBCL IkBa-CBG/CBR dual luciferase ratio, 4 h; response scale: scaled: untreated 0%, proteasome inhibitor 100% | Potency, µM (highest dose often 57.1 µM), without a hit: top-dose IkBa stabilization activation | actives 0.04% (n = 110,000) | AID 445; active means well fitted curve in the direction sought with a large enough effect in the signal ratio, not every such curve was filed as active; inconclusive means small, poorly fitted or top-dose-only effect, or a change in a side signal; the % refers to the signal ratio;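 further: potency means the concentration at half of the fitted maximal effect; the direction sought is a rising ratio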
#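 Curves were fitted separately to fusion (green), unfused (red) and ratio luminescence, then classed by r2, magnitude and activity. Cells: OCI-Ly3, 4 h compound plus doxycycline at 37C; 10 uM MG-132 defined full response.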
# GFP derepression: epigenetic GFP locus derepression in mouse cells; AID 597; Potency, µM (titrated, usually from 46.1 µM), for the others: top-dose GFP derepression (activation); actives 0.09% (n = 68,000); mouse C127i GFP locus derepression, cytometry, 30 h; further: % of control where 0% means no effect
#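 Read-out is the number of GFP-positive cells, scored as fluorescent objects 20 to 120 um wide, reflecting derepression of a silenced CMV-GFP reporter in murine C127i cells after 30 h compound exposure at 37 C.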
# Numbers without * were called inactive; u = inconclusive; x = no result shown; ! = not active in a repeat; [ ] = dose if it differs, or a comment. Unless noted, the call rests on the fitted dose curve; in most records, active means well fitted curve in the direction sought with a large enough effect; inconclusive means small, poorly fitted or top-dose-only effect, or another doubt; inactive means no such curve, though single readings can be large; an effect the other way counts as inactive or inconclusive.
SMILES,Hsp90 Hop PPI,HBB splice mod,UbGFP stabilizer,IkB signaling,GFP derepression
CCOC(=O)CSc1nc(-c2ccc(OC)cc2)cc(C(F)(F)F)c1C#N,x,x,x,0%,x
CCOc1ccc(NC(=O)C2CCN(c3nc4ccccc4[nH]3)CC2)cc1,x,x,x,1%,x
O=c1cc(-c2ccc(O)c(O)c2)oc2cc(O[C@@H]3O[C@@H](CO)[C@@H](O)[C@@H](O)[C@H]3O)cc(O)c12,-5%,x,5%,1%[11.4 µM],-5%[9.22 µM]
COc1cc(OC)cc(C(=O)NCCc2csc(-c3ccc(C(F)(F)F)cc3)n2)c1,x,x,x,7%,x
CCOC(=O)Cc1c(C)c2ccc(N(CC)CC)cc2oc1=O,25µM*,x,0%,3%,-2%
O=c1oc2c(CN3CCCCC3)c(O)ccc2cc1-c1nc2ccccc2[nH]1,8%,3%[0.369 µM],x,-1%,0%
COc1cccc(Cn2c(=O)c(-c3cccs3)nc3cnc(Nc4cccc(OC)c4)nc32)c1,7.9µM*,10µM*,7%,1%[11.4 µM],0%[9.22 µM]
CCN(CC)C(=O)Sc1cccc2cccnc12,-3%,0%[57.5 µM],0%,-1%,1%
CC(C)c1cc(=O)oc2c3c4c(cc12)CCCN4CCC3,22%,-1%[9.22 µM],4%,u,3%
C=C1CC[C@H]2C(C)(C)[C@H](O)CC[C@]2(C)[C@@H]1COc1ccc2ccc(=O)oc2c1,-2%,x,2%,-2%[11.4 µM],-2%[9.22 µM]
COc1ccc(Cn2ccnc2SCC(=O)NCc2ccccc2)cc1,x,x,x,1%,x
CCCCOn1c(C)c(C(=O)OCC)c2c3nonc3ccc21,32µM*,1%,-4%,-1%,4%
O=C(Nc1nccs1)Oc1ccccc1,-2%,1%,-4%,0%,0%
Cc1csc2nc(COc3ccc(NC(=O)COc4ccc(F)cc4)cc3)cc(=O)n12,x,x,x,1%,x
CN1c2cccc3cccc(c23)N(C)C1(C)C,-20%,1%,-4%,1%,-1%
COc1ccc(Oc2ncc3nc(-c4cn(C)c5ccccc45)c(=O)n(CCC#N)c3n2)cc1,5µM*,-1%,0%,0%[11.4 µM],-2%[9.22 µM]
CN1CCc2c(cc(O)c(O)c2Cl)[C@H](c2cccc(Cl)c2)C1,13µM*,1%,-2%,8%,-1%
Cc1cc(C)cc(-n2c3nc4ccccc4nc3c3c(=O)n(Cc4ccco4)cnc32)c1,x,x,x,x,13µM*
Cc1ccc2c(c1[N+](=O)[O-])C(=O)c1ccccc1C2=O,-4%,2%,x,-4%,x
CCOc1ccc(NC(=O)c2oc3ccccc3c2NC(=O)C(C)Oc2ccccc2)cc1 (configuration not stated),x,x,x,2%,x
Oc1ccc(CN2CCCc3ccccc32)c2cccnc12,3.2µM*,0%,-3%,1%,4%
N#CC(C(=O)NCc1ccccc1)c1nc2ccccc2nc1N1CCCC1 (configuration not stated),0%,10µM*,12%,0%,u
CCN(CC)c1nc2cc(OC)ccc2cc1C#N,25µM*,-6%,-11%,0%,-1%
CN(C)c1ncc2nc(-c3ccccc3)c(=O)n(CCc3ccccc3)c2n1,-8%,0%,0%,-4%[11.4 µM],3%[9.22 µM]
Nc1ccn([C@H]2CC[C@H](CO)O2)c(=O)n1,-4%,0%,0%,-4%,2%
SMILES,Hsp90 Hop PPI,HBB splice mod,UbGFP stabilizer,IkB signaling,GFP derepression
CC(C)C[C@@H](CC(=O)N[C@@H](CCC(=O)O)CC(=O)O)NC(=O)[C@@H]1CNCC[C@H]1NC(=O)C[C@@H](NC(=O)C[C@H](Cc1c[nH]c2ccccc12)NC(=O)[C@@H]1CNCC[C@H]1N)C(C)C,-8%,2%,x,1%,x
O=C(Cn1ncc2c3ccccc3n(Cc3ccccc3F)c2c1=O)NC1CCCCCC1,x,x,x,1%,x
COc1ccc(N2CCN(c3oc(COc4ccccc4)nc3C#N)CC2)cc1,13µM*,x,-3%,8%,-1%
CCOC(=O)C1CCN(c2nc3cc(OC)ccc3cc2C#N)CC1,25µM*,x,1%,11%,2%
Cc1cccc(-c2nnc(NC(=O)c3ccc(Cl)cc3)o2)c1,3%,0%,-1%,7.9µM*,2%
CN(C)c1ncc2nc(CCc3ccccc3)c(=O)n(Cc3cccs3)c2n1,25µM*,0%,5%,2%[11.4 µM],0%[9.22 µM]
CC(=O)OCC(=O)[C@@]1(O)CC[C@H]2[C@@H]3CCC4=CC(=O)CC[C@]4(C)[C@H]3[C@@H](O)C[C@@]21C,x,x,x,x,0%[20.6 µM]
CC1(C)CCC[C@@]2(C)[C@@H]1CC[C@]1(C)OC(=O)C[C@@H]21,u,x,5%,0%[11.4 µM],-2%[9.22 µM]
NNC(=O)CCSc1ccccc1,-3%[11 µM],2%[9.22 µM],1%[9.17 µM],2%[11.4 µM],7%[9.22 µM]
C[C@@]12CCC(=O)C=C1CC[C@@H]1[C@@H]2[C@H](O)C[C@]2(C)[C@@H]1CC[C@]2(O)C(=O)CO,-3%[26 µM],-1%[20.6 µM],-10%[20.5 µM],0.079µM*!,-2%[20.6 µM]
COc1ccc(-c2nc3cnc(N(C)C)nc3n(CCc3ccccc3)c2=O)cc1,0.63µM*,1%,-1%,0%[11.4 µM],0%[9.22 µM]
Cc1ccc2oc(-c3ccc(Cl)cc3)c(O)c(=O)c2c1,x,x,x,5µM*,x
O=C(Nc1cccc2cccnc12)c1ccc(Br)o1,4%,-1%,3%,4%,0%
Cc1ccc(N(CC(=O)NCc2ccc(OC(C)C)cc2)S(=O)(=O)N(C)C)cc1,x,x,x,1%,x
O=C1c2ccccc2-c2cc([N+](=O)[O-])c([N+](=O)[O-])cc21,-26%[11 µM],-1%[9.22 µM],2%[9.17 µM],4µM*,2%[9.22 µM]
COc1ccc(-c2cc(C(F)(F)F)nc(N3CCN(c4ccccc4)CC3)n2)cc1OC,-6%,-1%,-4%,1%,2%
NCCC[C@@H](CC(=O)N[C@@H]1CCNC[C@H]1C(=O)N[C@H](CC(=O)N[C@@H](CCC(=O)O)CC(=O)O)Cc1ccccc1)NC(=O)C[C@H](CO)NC(=O)[C@@H]1CNCC[C@H]1N,32µM*,3%,x,3%,x
COc1ccc(C2C(C#N)=C(N)N3C(=C2C#N)Sc2ccccc23)cc1 (configuration not stated),5%,28%,15%,u,13µM*
CC(=O)N1CCCc2cc(S(=O)(=O)N3CCN(c4ccccc4F)CC3)ccc21,x,x,x,0%,x
O=c1c(-c2ccccc2)nc2cnc(N3CCOCC3)nc2n1CCc1ccccc1,5µM*,3%,1%,0%[11.4 µM],-6%[9.22 µM]
COc1ccc(-c2cc(C(F)(F)F)nc(N3CCCCCC3)n2)cc1,25µM*,-2%,3%,0%,0%
